Records with an inconclusive call do not appear. Where a call stands in place of a potency, no number is given. Active and inactive are the calls of the source. Calls come from the whole dose curve; as a rule, active = well fitted curve in the direction sought with a large enough effect; inconclusive = small, poorly fitted or top-dose-only effect, or another doubt; inactive = no such curve, though single readings can be large; an effect the other way counts as inactive or inconclusive.
Assays:
[1] = qHTS of Trypanosoma Brucei Inhibitors: LOPAC Validation (AID 624147)
Outline: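 In this concentration-response screen, enzyme-free wells defined baseline while DMSO plates tracked drift. Each reaction combined TbPYK, substrate, compound and 130 uM ADP for 45 min at room temperature. Kinase-Glo Plus luminescence gave the signal.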

[2] = target: Glucagon-like peptide 1 receptor (Homo sapiens) (UniProt P43220); assay: qHTS of GLP-1 Receptor Agonists: LOPAC Validation (AID 624148);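 note: higher luminescence signal means agonism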
Glucagon-like peptide 1 receptor (Homo sapiens), sequence (P43220 whole entry, looked up): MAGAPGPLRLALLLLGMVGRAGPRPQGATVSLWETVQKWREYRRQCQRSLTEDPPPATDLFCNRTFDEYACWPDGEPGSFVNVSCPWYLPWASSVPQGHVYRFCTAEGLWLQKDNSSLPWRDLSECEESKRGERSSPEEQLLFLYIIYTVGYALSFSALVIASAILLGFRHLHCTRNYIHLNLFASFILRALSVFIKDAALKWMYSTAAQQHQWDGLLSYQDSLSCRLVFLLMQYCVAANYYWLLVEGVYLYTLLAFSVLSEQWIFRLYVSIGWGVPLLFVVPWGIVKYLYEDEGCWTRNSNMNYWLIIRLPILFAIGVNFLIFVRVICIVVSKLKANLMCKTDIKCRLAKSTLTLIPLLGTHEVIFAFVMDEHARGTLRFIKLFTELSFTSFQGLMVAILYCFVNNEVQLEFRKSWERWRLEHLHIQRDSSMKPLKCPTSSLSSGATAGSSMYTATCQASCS
Outline: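 HEK293 cells stably co-expressing a cAMP-responsive luciferase reporter and a hypersensitive GLP-1R were plated 12 h at 37 °C and exposed to compounds for 4-6 hr at 37 °C, 5% CO2. Luminescence was read 12 min after adding detection reagent.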

[3] = qHTS of Nrf2 Activators: LOPAC Validation (AID 624149)
Outline: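 Following overnight seeding in 5% FBS OPTI-MEM, AREc32_Fluc cells receive compounds for a 24 hr incubation at 37 deg C with 5% CO2. Steady-Glo is added, and after 30 min at RT luminescence is recorded.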

[4] = HTS Assay for Allosteric Antagonists of the Human D2 Dopamine Receptor: Hit Validation in HTRF (AID 624455); note: potency is the fitted concentration of half-maximal effect;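 note: stable D1 dopamine receptor cell line scored for blocking the D1 response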
Outline: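 Validation of hits used D1 receptor stably expressed in cells with HTRF detection of response inhibition; origin screen measured calcium flux following EC80 dopamine in a force-coupled, inducible Hek293 Trex D2 cell line.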

[5] = target: Glutaminase kidney isoform, mitochondrial (Homo sapiens) (UniProt O94925); assay: qHTS for Inhibitors of Glutaminase (GLS): LOPAC Validation (AID 624146);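 note: glutamate product detected by oxidase and peroxidase coupled Amplex red fluorescence gain; series mostly up to about 46 µM; nearly all actives have a fitted effect of over 60% in size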
Glutaminase kidney isoform, mitochondrial (Homo sapiens), sequence (O94925 whole entry, looked up, canonical isoform): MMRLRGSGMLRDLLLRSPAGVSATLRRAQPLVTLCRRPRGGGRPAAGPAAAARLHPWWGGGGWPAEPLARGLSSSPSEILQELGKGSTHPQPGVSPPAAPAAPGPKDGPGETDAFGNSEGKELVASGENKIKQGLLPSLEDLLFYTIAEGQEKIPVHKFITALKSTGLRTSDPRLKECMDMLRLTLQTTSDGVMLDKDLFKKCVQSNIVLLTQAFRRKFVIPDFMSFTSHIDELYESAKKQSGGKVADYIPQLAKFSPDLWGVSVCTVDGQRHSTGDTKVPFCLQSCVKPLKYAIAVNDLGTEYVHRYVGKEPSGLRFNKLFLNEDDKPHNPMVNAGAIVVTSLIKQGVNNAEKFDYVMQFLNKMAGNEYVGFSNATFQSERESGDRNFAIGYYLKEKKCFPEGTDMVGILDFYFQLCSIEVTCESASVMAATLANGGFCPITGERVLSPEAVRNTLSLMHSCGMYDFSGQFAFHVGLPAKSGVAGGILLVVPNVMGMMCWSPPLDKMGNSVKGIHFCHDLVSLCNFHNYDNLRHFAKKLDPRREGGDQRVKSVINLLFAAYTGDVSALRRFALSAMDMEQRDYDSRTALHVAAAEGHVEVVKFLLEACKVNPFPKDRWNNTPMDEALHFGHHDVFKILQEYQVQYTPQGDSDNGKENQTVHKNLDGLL
Outline: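 Two-point fluorescence kinetic (t0, 30 min RT) for hKGA; glutamate detected via glutamate oxidase–HRP–Amplex Red. Substrate: 1 mM L-glutamine solution; buffer 45 mM KH2PO4, pH 8.2.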

Question: Which Potency [1] does the source give for `NC(=S)NCCC[C@H](N)C(=O)O` here?
Answer: inactive

Question: What about the outcome [2] of the same compound?
Answer: inactive

Question: And the outcome [3]?
Answer: inactive

Question: And the Potency [4]?
Answer: inactive

Question: With `COc1ccc2c(c1)CCC1C2CC[C@@]2(C)C1CC[C@@H]2NCCCCCCN1C(=O)CCC1=O` (stereo partly drawn) as the compound, how does the Potency [1] read?
Answer: inactive

Question: And the outcome [2]?
Answer: inactive

Question: What about the Potency [4] of the same compound?
Answer: inactive

Question: For `Oc1ccc(C2CNCc3sccc32)cc1O` (stereo not drawn), which Potency [1] is on record?
Answer: inactive

Question: What about the outcome [2] of the same compound?
Answer: inactive

Question: What about the outcome [3] of the same compound?
Answer: inactive

Question: What about the Potency [4] of the same compound?
Answer: 146 nM (active)

Question: For `C[N+](C)(C)CC(=O)[O-]`, which Potency [1] is on record?
Answer: inactive

Question: For `CCCCCCCC/C=C\CCCCCCCC(=O)NCCO`, which outcome [2] is on record?
Answer: inactive

Question: And the outcome [3]?
Answer: inactive

Question: And the Potency [4]?
Answer: inactive

Question: Which Potency [4] does the source give for `CC(C)NC[C@@H](O)c1ccc(O)c(O)c1` here?
Answer: inactive

Question: For `CN1C2CC(OC(=O)[C@H](CO)c3ccccc3)CC1C1OC12` (stereo partly drawn), which Potency [1] is on record?
Answer: inactive

Question: And the outcome [2]?
Answer: inactive

Question: What about the outcome [3] of the same compound?
Answer: inactive

Question: What about the Potency [4] of the same compound?
Answer: inactive

Question: What does the source list for `CC(=O)/C=C1\C(=O)N(C)c2ccccc21`?
Answer: Potency [1]: inactive; outcome [2]: inactive; Potency [4]: inactive

Question: For `Nc1nc(SCc2ccc([N+](=O)[O-])cc2)c2ncn([C@@H]3O[C@H](CO)[C@@H](O)[C@H]3O)c2n1`, which Potency [1] is on record?
Answer: inactive

Question: And the outcome [2]?
Answer: inactive

Question: What about the Potency [4] of the same compound?
Answer: inactive

Question: For `O=C1NC(=O)/C(=C/c2ccc(-c3ccc(F)cc3O)o2)S1`, which Potency [1] is on record?
Answer: inactive

Question: What about the outcome [2] of the same compound?
Answer: inactive

Question: And the Potency [4]?
Answer: inactive

Question: For `C=CC(=O)c1ccc(CCCCCC)cc1`, which Potency [1] is on record?
Answer: inactive

Question: And the outcome [2]?
Answer: inactive

Question: What about the outcome [3] of the same compound?
Answer: inactive

Question: Which results are given for `CNC(=O)[C@H]1O[C@@H](n2cnc3c(NCc4ccc(N)cc4)ncnc32)[C@H](O)[C@@H]1O`?
Answer: outcome [2]: inactive; outcome [3]: inactive; Potency [4]: inactive

Question: For `CCCCCC(O)c1cccc(OCc2ccc3ccccc3n2)c1` (stereo not drawn), which Potency [1] is on record?
Answer: inactive

Question: And the outcome [2]?
Answer: inactive

Question: And the outcome [3]?
Answer: inactive

Question: What about the Potency [4] of the same compound?
Answer: inactive

Question: For `COc1ccc(NC(=O)/C=C/c2ccc(Cl)cc2)cc1`, which Potency [1] is on record?
Answer: inactive

Question: And the outcome [2]?
Answer: inactive

Question: What about the outcome [3] of the same compound?
Answer: inactive

Question: And the Potency [4]?
Answer: inactive

Question: What does the source list for `O=C1/C(=C/c2ccsc2)CC/C1=C\c1cccs1`?
Answer: outcome [2]: inactive; Potency [4]: inactive

Question: With `Cc1nc2sccn2c(=O)c1CCN1CCC(=C(c2ccccc2)c2ccc(F)cc2)CC1` as the compound, how does the Potency [1] read?
Answer: inactive

Question: What about the outcome [2] of the same compound?
Answer: inactive

Question: What about the Potency [4] of the same compound?
Answer: inactive

Question: For `NS(=O)(=O)C#Cc1ccccc1`, which outcome [2] is on record?
Answer: inactive

Question: And the outcome [3]?
Answer: inactive

Question: And the Potency [4]?
Answer: inactive

Question: Which Potency [1] does the source give for `Nc1ncnc2c1ncn2[C@@H]1O[C@H](COP(=O)(O)CP(=O)(O)OP(=O)(O)O)[C@@H](O)[C@H]1O` here?
Answer: inactive

Question: What about the outcome [2] of the same compound?
Answer: inactive

Question: And the outcome [3]?
Answer: inactive

Question: What about the Potency [4] of the same compound?
Answer: inactive

Question: What does the source list for `CCOC(=O)N1CCN(/[N+]([O-])=N/Oc2ccc([N+](=O)[O-])cc2[N+](=O)[O-])CC1`?
Answer: Potency [1]: inactive; outcome [2]: inactive; Potency [4]: inactive

Question: Which results are given for `S=C(S)OC1CC2CC1C1CCCC21` (stereo not drawn)?
Answer: Potency [1]: inactive; outcome [2]: inactive; outcome [3]: inactive; Potency [4]: inactive

Question: With `CC(C)ON([C@@H](C(=O)NO)C(C)C)S(=O)(=O)c1ccc(-c2ccccc2)cc1` as the compound, how does the Potency [1] read?
Answer: inactive

Question: What about the outcome [2] of the same compound?
Answer: inactive

Question: What about the outcome [3] of the same compound?
Answer: inactive

Question: What about the Potency [4] of the same compound?
Answer: inactive

Question: What does the source list for `N#C/C(=C\c1ccc(O)c(O)c1)C(=O)NCCCc1ccccc1`?
Answer: outcome [2]: inactive; outcome [3]: inactive; Potency [4]: inactive

Question: For `Nc1nc(Nc2ccccc2)nc2c1ncn2[C@@H]1O[C@H](CO)[C@@H](O)[C@H]1O`, which Potency [5] is on record?
Answer: inactive

Question: And the Potency [4]?
Answer: inactive

Question: Which Potency [1] does the source give for `O=[N+]([O-])c1ccc(CSc2ncnc3c2ncn3[C@@H]2O[C@H](CO)[C@@H](O)[C@H]2O)cc1` here?
Answer: inactive

Question: What about the outcome [2] of the same compound?
Answer: inactive

Question: And the outcome [3]?
Answer: inactive

Question: What about the Potency [4] of the same compound?
Answer: inactive

Question: What does the source list for `CN1CCc2cc(O)c(O)cc2C(c2ccccc2)C1` (stereo not drawn)?
Answer: Potency [1]: inactive; outcome [2]: inactive; outcome [3]: inactive
